Compound activity from PubChem.
This is a sample that favours compounds with a hit; in the whole collection about 9.2% have one here.
FLuc modulator – inhibits or activates purified firefly luciferase, miR-21 counter-screen. 6.9% of 360,000 active. AID 588342. purified FLuc, Km substrates, luminescence inhibition. P08659. Potency, µM (highest dose often 57.5 µM), for the others: top-dose activity change, negative = inhibition, usual class: inhibitors;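 note: plate controls were vehicle for no effect and reference inhibitor for full effect; nearly all actives have a fitted effect of over 55% in size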
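Purified P. pyralis luciferase (10nM final) with 10uM D-luciferin and 10uM ATP (Km levels) in 50mM Tris acetate pH 7.5, 10mM Mg acetate, 0.01% Tween-20, 0.05% BSA; qHTS 6-point titration, ~60 µM downward; luminescence read.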
SMN2 splice enh – increases expression of the SMN2 splice variant | HEK293 SMN2-luciferase splicing reporter, luminescence, 30-36 h | Potency, µM (doses to about 46.1 µM), without a hit: at the highest dose activity change, positive = activation, hits mostly activators | AID 1458 | 2.8% of 210,000 active; note: % of control where 0% means no effect; nearly all actives have a fitted effect of over 55% in size
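HEK293 cells carry an SMN2 minigene-luciferase reporter in which exon 7 inclusion puts luciferase in frame. Cells were seeded at 2000 cells/well, attached for 10-12 hours, then exposed to compounds for 30-36 hours at 37C before ONE-Glo luminescence.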
ELG1 repair inh – ELG1-dependent DNA repair inhibition; HEK293T ELG1-luciferase reporter, luminescence, 16 h; DNA damage induced by 5-fluorouridine; 2.3% of 330,000 active; AID 504467; Potency, µM (doses to about 46.1 µM), for inactives: top-dose activity change, negative = inhibition, hits mostly inhibitors; note: % is set by controls: 0 for no effect and ±100 for the full control effect; nearly all actives have a fitted effect of over 55% in size
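Cells (2,000 per well) received 5-fluorouridine plus test compound or DMSO and were incubated 16 hr at 37 °C, 5% CO2. Luciferase activity was read by luminescence 30 min after ONE-Glo addition; signal suppression marked inhibition of damage-induced ELG1 function.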
ELG1 genotox – inducers of genotoxicity in HEK293T ELG1-luciferase cells. HEK293T ELG1-luciferase reporter, luminescence, 16 h. Potency, µM (titrated, usually from 46 µM), for inactives: at the highest dose activity change, positive = activation, actives largely listed as activators. 1.3% of 330,000 active; note: % of control where 0% means no effect; nearly all actives have a fitted effect of over 60% in size
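DMSO vehicle served as control against compound-treated ELG1-luciferase HEK293T cells; exposure lasted 16 hr at 37 °C and 5% CO2, followed by ONE-Glo luminescence detection after 30 min.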
NPC1 prom act – activates the NPC1 promoter. AID 485313. 2.4% of 320,000 active. Potency, µM (doses to about 9.22 µM), for inactives: top-dose activation, actives largely listed as activators. Huh7 NPC1 promoter luciferase reporter, 24 h; note: % of control where 0% means no effect; nearly all actives have a fitted effect of over 60% in size
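In 1536-well qHTS, Huh7 cells harboring an NPC1 promoter–luciferase construct received compound for 24 h; activation was quantified by luminescence following luciferase reagent addition.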
Rab9 prom act – activates the Rab9 promoter; 2.8% of 320,000 active; Potency, µM (titrated, usually from 9.22 µM), for inactives: top-dose activation, negative = inhibition, actives largely listed as activators; Huh7 Rab9 promoter-luciferase reporter, luminescence, 24 h; note: % of control where 0% means no effect; nearly all actives have a fitted effect of over 60% in size
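Luminescence read-out: Huh7 cells stably expressing Rab9-luciferase, treated 24 h with compound at 37 °C, then lysed with luciferase reagent for 10 min at ambient before reading.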
ELG1 FLuc counter – luciferase inhibition in cell-free luciferin readout for ELG1 hits | shares compounds with ELG1 repair inh | cell-free firefly luciferase luminescence counter-screen, ViewLux | Potency, µM (series often up to 46.1 µM), inactives show at the highest dose activity change, negative = inhibition, actives largely listed as inhibitors | 3% of 350 active; note: % is set by controls: 0 for no effect and ±100 for the full control effect
ELG1 Luc conf – confirmation of human ELG1-dependent DNA repair inhibitors; 68% of 670 active; Potency, µM (series often up to 46.1 µM), without a hit: top-dose activity change, negative = inhibition, most hits filed as inhibitors; shares compounds with ELG1 repair inh; HEK293T ELG1-luciferase levels, luminescence; cells co-treated with 5-fluorouridine; note: % is set by controls: 0 for no effect and ±100 for the full control effect; nearly all actives have a fitted effect of over 55% in size
Target sequence (Q96QE3 whole entry, looked up): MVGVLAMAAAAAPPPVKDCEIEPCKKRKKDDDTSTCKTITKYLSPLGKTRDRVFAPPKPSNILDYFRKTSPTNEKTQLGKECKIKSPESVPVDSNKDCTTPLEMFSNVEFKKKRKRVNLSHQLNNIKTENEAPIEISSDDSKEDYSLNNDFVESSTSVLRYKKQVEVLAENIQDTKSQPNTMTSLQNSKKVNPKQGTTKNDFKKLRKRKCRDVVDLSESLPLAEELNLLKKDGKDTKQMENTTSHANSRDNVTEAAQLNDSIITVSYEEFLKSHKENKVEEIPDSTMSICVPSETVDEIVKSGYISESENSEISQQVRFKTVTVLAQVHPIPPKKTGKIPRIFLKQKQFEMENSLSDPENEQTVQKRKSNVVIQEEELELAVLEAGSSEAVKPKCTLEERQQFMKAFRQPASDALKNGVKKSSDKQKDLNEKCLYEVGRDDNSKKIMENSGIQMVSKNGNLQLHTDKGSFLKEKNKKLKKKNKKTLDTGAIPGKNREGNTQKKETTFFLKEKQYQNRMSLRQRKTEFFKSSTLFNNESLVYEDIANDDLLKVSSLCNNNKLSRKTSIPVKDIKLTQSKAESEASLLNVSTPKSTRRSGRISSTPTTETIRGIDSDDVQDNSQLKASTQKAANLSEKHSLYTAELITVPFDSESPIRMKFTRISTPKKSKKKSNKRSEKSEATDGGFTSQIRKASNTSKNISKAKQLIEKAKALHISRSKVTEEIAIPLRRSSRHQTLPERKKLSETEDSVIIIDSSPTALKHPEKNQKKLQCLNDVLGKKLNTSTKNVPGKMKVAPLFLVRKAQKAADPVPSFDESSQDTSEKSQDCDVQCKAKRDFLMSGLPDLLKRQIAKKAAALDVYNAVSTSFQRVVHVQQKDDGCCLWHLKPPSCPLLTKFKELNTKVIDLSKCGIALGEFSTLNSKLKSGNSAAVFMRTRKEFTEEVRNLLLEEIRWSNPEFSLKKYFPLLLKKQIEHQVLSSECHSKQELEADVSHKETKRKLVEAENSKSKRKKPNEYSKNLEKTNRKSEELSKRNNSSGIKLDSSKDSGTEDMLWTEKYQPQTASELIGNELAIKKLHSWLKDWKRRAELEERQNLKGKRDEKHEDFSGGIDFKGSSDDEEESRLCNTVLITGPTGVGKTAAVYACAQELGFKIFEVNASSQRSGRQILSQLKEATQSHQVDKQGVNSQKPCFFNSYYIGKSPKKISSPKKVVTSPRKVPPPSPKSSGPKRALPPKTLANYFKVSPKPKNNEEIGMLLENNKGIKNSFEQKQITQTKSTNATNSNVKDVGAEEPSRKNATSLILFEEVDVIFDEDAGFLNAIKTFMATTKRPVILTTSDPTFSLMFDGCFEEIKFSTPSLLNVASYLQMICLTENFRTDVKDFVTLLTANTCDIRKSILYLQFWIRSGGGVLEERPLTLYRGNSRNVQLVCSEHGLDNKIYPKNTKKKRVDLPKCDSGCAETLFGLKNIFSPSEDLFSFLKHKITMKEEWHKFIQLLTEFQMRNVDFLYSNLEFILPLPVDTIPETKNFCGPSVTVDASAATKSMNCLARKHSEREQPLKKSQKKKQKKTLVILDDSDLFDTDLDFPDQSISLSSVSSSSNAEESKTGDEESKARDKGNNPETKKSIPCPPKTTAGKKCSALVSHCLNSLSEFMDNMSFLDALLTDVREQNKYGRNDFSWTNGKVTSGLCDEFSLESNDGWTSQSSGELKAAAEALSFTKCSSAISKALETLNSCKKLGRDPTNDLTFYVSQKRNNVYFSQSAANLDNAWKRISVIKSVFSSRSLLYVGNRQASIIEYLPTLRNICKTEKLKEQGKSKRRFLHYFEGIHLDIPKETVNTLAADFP
ELG1 MMS Luc – MMS-stimulated human ELG1 repair inhibition, confirmed. 53% of 670 active. Potency, µM (doses to about 46.1 µM), for the others: at the top dose activity change, negative = inhibition, usual class: inhibitors. shares compounds with ELG1 repair inh. HEK293T luciferase-tagged ELG1 level, MMS stimulated; note: % is set by controls: 0 for no effect and ±100 for the full control effect; nearly all actives have a fitted effect of over 60% in size
ELG1 5-FU – confirmation of ELG1 repair inhibitors: viability with 5FU | shares compounds with ELG1 repair inh | cell viability with 5-FU, ELG1-dependent repair | Potency, µM (doses to about 46.1 µM), inactives show top-dose activity change, negative = viability loss, usual class: cytotoxic | 670 tested, under 10 active | AID 624250;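 note: ELG1-luc HEK293T cells cotreated with 5-fluorouridine at 10 µM final; viability measured 16 h after compound addition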
ELG1 MMS viab – confirmation of ELG1 repair inhibitors: viability with MMS; 33% of 670 active; Potency, µM (titrated, usually from 46.1 µM), for inactives: at the highest dose activity change, negative = viability loss, hits mostly cytotoxic; shares compounds with ELG1 repair inh; AID 624251; Cell viability with MMS, ELG1-dependent DNA repair;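 note: ELG1-luc HEK293T cells co-treated with 10 µM MMS; viability read 16 h after compound addition; % is set by controls: 0 for no effect and ±100 for the full control effect; nearly all actives have a fitted effect of over 60% in size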
ELG1 unstim viab – affects unstimulated cell viability, ELG1 hit counter-screen | cell viability counter-screen, unstimulated, luminescence | 8% of 900 active | AID 624252 | shares compounds with ELG1 repair inh | Potency, µM (titrated, usually from 45.9 µM), without a hit: top-dose activity change, negative = loss of viability, most hits filed as cytotoxic;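 note: compound exposure lasted 16 hours before reading; % is set by controls: 0 for no effect and ±100 for the full control effect; nearly all actives have a fitted effect of over 55% in size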
FLuc enzyme – counter-screen for ELG1 repair inhibitors: firefly luciferase inhibition; Potency, µM (doses to about 57.5 µM), for inactives: at the top dose activity, negative = inhibition, hits mostly inhibitors; 10% of 350 active; purified firefly luciferase, luminescence counter-screen; shares compounds with ELG1 repair inh; note: % is set by controls: 0 for no effect and ±100 for the full control effect
The depositor's hits bear a star; ? = inconclusive; nt = no result given; [ ] = another dose, or the depositor's remark. Calls come from the whole dose curve; as a rule, active = well fitted curve in the direction sought with a large enough effect; inconclusive = small, poorly fitted or top-dose-only effect, or another doubt; inactive = no such curve, though single readings can be large; an effect the other way counts as inactive or inconclusive. Potency is the fitted concentration of half-maximal effect.

SMILES | FLuc modulator | SMN2 splice enh | ELG1 repair inh | ELG1 genotox | NPC1 prom act | Rab9 prom act | ELG1 FLuc counter | ELG1 Luc conf | ELG1 MMS Luc | ELG1 5-FU | ELG1 MMS viab | ELG1 unstim viab | FLuc enzyme
CC(C)(C)c1ccc(OCCC(=O)NNC(=O)c2ccccc2)cc1 | 13% | nt | 1% | 0% | 1% | -1% | nt | nt | nt | nt | nt | nt | nt
Cc1ccccc1-n1c(SCC(=O)c2c(N)n(C)c(=O)n(C)c2=O)nc2sc3c(c2c1=O)CCCC3 | 3% | -7% | 1.6µM* | 0% | -7% | -6% | -7% | 2.5µM* | -17% | ? | -1% | -16% | -2%
Cc1cc(-c2ccccc2)c2c(n1)sc1c(O)cc(=O)[nH]c12 | -1% | nt | 6% | 0% | -1% | 6% | nt | nt | nt | nt | nt | nt | nt
CCOc1cccc(-c2nnc3sc(-c4cc(OC)c(OC)c(OC)c4)nn23)c1 | 4% | 24% | 3.3µM* | 8% | 0% | -5% | nt | ? | 15% | 4% | -3% | ? | nt
S=C(Nc1ccc(Cl)cc1Cl)N1CCCCC1 | ? | 30% | ? | 11% | 18% | 5% | nt | nt | nt | nt | nt | nt | nt
CC(C)c1ccc(NC(=O)CN2C(=O)c3cccc4cccc2c34)cc1 | 2% | nt | nt | nt | nt | nt | nt | nt | nt | nt | nt | nt | nt
O=C1c2cccc(OCc3ccc(F)cc3)c2CCN1Cc1ccc(F)cc1 | 0% | -79% | 4.1µM* | 0% | -21% | -20% | nt | 13µM* | 3.5µM* | -5% | 3.1µM* | ? | nt
Cc1ccc(S(=O)(=O)N2CCCCC2)cc1NC(=O)CNc1ccc(C(F)(F)F)cc1 | -17% | nt | 3.7µM* | 16% | -3% | -3% | nt | ? | 31µM* | -3% | 28µM* | ? | nt
NS(=O)(=O)c1ccc(N2CCOCC2)c(C(=O)NCc2ccc3c(c2)OCO3)c1 | 2% | nt | 1% | -1% | -7% | 0% | nt | nt | nt | nt | nt | nt | nt
O=C(CSc1nc2ccc(Nc3nc(N4CCOCC4)nc(N4CCOCC4)n3)cc2s1)Nc1ccccc1Cl | 4% | nt | 2.9µM* | 1% | -8% | 0% | ? | 4µM* | -13% | ? | 0% | -7% | -1%
Cn1nc(CC(=O)Nc2ccc3c(c2)CCC3)c2ccccc2c1=O | 0% | -78% | 0.52µM* | -7% | -25% | -25% | -8% | ? | 0.71µM* | -8% | 0.89µM* | ? | -14%
C[C@@H](C(=O)Nc1ccc2ccccc2c1)[C@H]1C[C@]1(C)[C@H](NS(=O)(=O)c1ccc2ccccc2c1)c1ccccc1 | nt | -8% | nt | nt | nt | nt | nt | nt | nt | nt | nt | nt | nt
COc1ccc(CC(=O)Nc2cc(S(=O)(=O)N3CCCCC3)ccc2C)cc1OC | 3% | nt | 2.1µM* | -6% | -30% | -24% | nt | ? | 1.4µM* | 3% | 2.5µM* | ? | nt
CC(=O)Oc1ccc2c(C)c(CC(=O)N3CCN(C(=O)C4COc5ccccc5O4)CC3)c(=O)oc2c1C (configuration not stated) | -4% | nt | ? | -7% | -1% | 6% | -4% | 2.5µM* | ? | ? | ? | ? | -7%
CCOC(=O)C1CCN(c2cc3c(cc2NC(=O)c2ccc(Cl)cc2)n(C)c(=O)n3C)CC1 | 2% | -3% | nt | nt | nt | nt | nt | nt | nt | nt | nt | nt | nt
Cc1cccc(N2CCN(CCNC(=O)Nc3ccc(Cl)cc3)CC2)c1C | -15% | 2% | nt | nt | nt | nt | nt | nt | nt | nt | nt | nt | nt
COc1ccccc1NC(=O)N(Cc1ccco1)Cc1cc2ccc(C)c(C)c2[nH]c1=O | ? | -24% | 8.2µM* | -24% | -21% | -7% | 10% | 4µM* | ? | 4% | ? | ? | -17%
O=C1NC[C@H](c2ccccc2)OC(=O)[C@H](Cc2ccc(F)cc2)C/C=C\C[C@H]1CC(=O)N(CCO)Cc1ccccc1 | nt | nt | 1.3µM* | -14% | nt | nt | nt | 5.6µM* | 2.8µM* | ? | ? | ? | nt
CN(C)S(=O)(=O)Oc1ccc(C(=O)Nc2ccc([N+](=O)[O-])cc2)cc1 | -1% | -39% | 2.9µM* | 4% | -21% | -2% | nt | 0.71µM* | 3.1µM* | ? | ? | 3% | nt
O=C(Nc1ccccc1)N1CCCC2(CCN(C(=O)c3ccco3)CC2)C1 | nt | -14% | nt | nt | nt | nt | nt | nt | nt | nt | nt | nt | nt
COc1ccc(NC2=C(Cl)C(=O)N(CCc3ccccc3)C2=O)c(OC)c1 | ? | ? | ? | 12% | 3% | -1% | nt | nt | nt | nt | nt | nt | nt
COc1ccc(NC(=O)C2CCN(c3ncnc4c3nc3n4CCCCC3)CC2)c(OC)c1 | -12% | nt | 4.6µM* | -5% | 0% | -1% | ? | 7.9µM* | 32µM* | ? | ? | ? | -9%
